Compound activity: PubChem, National Center for Advancing Translational Sciences (NCATS)
An excerpt weighted towards active compounds, which were near 3.4% of everything screened.
PK Bst: pyruvate kinase (B. stearothermophilus) modulation | Potency, µM | hit rate 1.2% among 51,000 | purified pyruvate kinase, luminescence ATP production; ribose 5-phosphate activator present at AC10 | AID 361; in the data active = potency below about 11 µM; inconclusive = mostly about 12 µM to 25 µM;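 the screen sought inhibitors and activators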;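 note: scaled between full activation by ribose 5 phosphate and full inhibition by luteolin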
GBA activity: modulators of human glucocerebrosidase. P04062. purified enzyme, resorufin glucoside fluorescence (screen aimed at inhibitors), 20 min. Potency, µM. hit rate 1.1% among 48,000; in the data active = potency below about 15 µM; inconclusive = mostly about 16 µM to 33 µM;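 note: the screen sought inhibitors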
Target sequence (P04062 whole entry, looked up): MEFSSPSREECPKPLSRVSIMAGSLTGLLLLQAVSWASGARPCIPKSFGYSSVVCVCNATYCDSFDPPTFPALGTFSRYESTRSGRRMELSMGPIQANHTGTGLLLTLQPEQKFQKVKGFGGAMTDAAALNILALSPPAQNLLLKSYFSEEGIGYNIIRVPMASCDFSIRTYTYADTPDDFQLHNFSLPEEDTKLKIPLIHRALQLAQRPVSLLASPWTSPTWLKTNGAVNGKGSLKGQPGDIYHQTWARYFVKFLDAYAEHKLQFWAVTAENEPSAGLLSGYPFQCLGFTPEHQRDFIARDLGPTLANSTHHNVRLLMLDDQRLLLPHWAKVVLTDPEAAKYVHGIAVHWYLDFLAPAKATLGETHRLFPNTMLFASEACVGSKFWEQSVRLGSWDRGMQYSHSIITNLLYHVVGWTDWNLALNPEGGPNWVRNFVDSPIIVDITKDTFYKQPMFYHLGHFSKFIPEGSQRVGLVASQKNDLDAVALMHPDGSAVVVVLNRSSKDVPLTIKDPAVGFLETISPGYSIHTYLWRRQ
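Wild-type enzyme at 0.2 nM final in 50mM citric acid/KH2PO4, 10mM sodium taurocholate, 0.01% tween-20, pH 5.9, with resorufin beta-D-glucopyranoside at 30 uM final. Compounds titrated, 20 min at RT, red fluorescence read; AC50 from titration.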
FLuc inh: blocks Photinus pyralis firefly luciferase activity. P08659. hit rate 2.2% among 72,000. Potency, µM (highest dose often 57.1 µM), inactives show at the top dose activity change, negative = inhibition, hits mostly inhibitors. purified firefly luciferase, luminescence, 8 min; active = well fitted inhibition curve with a large enough effect; inconclusive = small, poorly fitted or top-dose-only effect; note: % is set by controls: 0 for no effect and ±100 for the full control effect; nearly all actives have a fitted effect of over 40% in size
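Firefly luciferase (PKLight detection mix) with 10 uM ATP in pH 7.2 imidazole buffer (KCl, MgCl2, Tween 20, BSA). Compounds tested across a concentration series (qHTS). Luminescence read after 8 min at ambient temperature.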
Active calls of the source: *; i = inactive; ? = inconclusive; · = no result shown; [ ] = remark or other dose. Potency is the fitted concentration of half-maximal effect.

SMILES	PK Bst	GBA activity	FLuc inh
Cc1ccccc1-c1ccc2ncnc(NCc3cccs3)c2c1	·	·	1%[2.29 µM]
COC(=O)C1=C(C)[C@@H](O)[C@@H](C)[C@H](c2c(OC)c(OC)c(C)c(OC)c2OC)O1	·	·	2%[11.4 µM]
S=C(S)NCCN1CCNCC1	·	·	-1%[11.4 µM]
O=c1cc(-c2ccccc2)nc2n1Cc1ccccc1-2	0.88*	>77	-7%
CO[C@H]1COC(=O)C/C=C\[C@H](C)[C@@H](OC)COC(=O)C/C=C\[C@@H]1C	·	·	0%[11.4 µM]
O=C(O)[C@H](Cc1ccccc1)N1Cc2ccccc2C1=O	·	·	2%
C=CCNc1nc2c3ccccc3n(C(C)=O)c2s1	i	>77	20µM*
CCOc1ccc2nc(-c3ccccc3)[nH]c2c1	2*	i	3.2µM*
CCOC(=O)C1=C(c2ccccc2)NC(SCC(=O)NC2CCCCC2)=C(C#N)C1c1ccco1 (configuration not stated)	>57	7.7*	0%
COc1cccc(-c2nc(NCc3cccnc3)c3ccccc3n2)c1	·	·	1%[2.29 µM]
COC(=O)N1CCC2(CC1)CCN(C(c1ccccc1)c1ccccc1)CC2	·	·	1%[11.4 µM]
CNC(=O)c1cc2c(s1)CCCCCC2	>57	>77	-8%
O=c1c(-c2ccc(F)cc2)nc2cnc(Nc3ccccc3)nc2n1Cc1cccs1	·	·	-1%[11.4 µM]
O=C(Nc1cccnc1)c1cnn2cccnc12	>57	>77	0%
Cc1nnc(SCc2cnc(-c3ccc(C(C)C)cc3)s2)n1C	0.56*	>77	0.5µM*
CN(C(=O)c1ccncc1)c1nnc(-c2ccccn2)s1	>57	>77	-13%
CC(C)Oc1cccc(-c2cc(C(=O)N3CCN(S(C)(=O)=O)CC3)c3ccccc3n2)c1	?	>77	5µM*
O=C(NCCOc1ccccc1)c1ccc2c(c1)OCO2	8.1*	>77	6.3µM*
O=C(O)c1ccc(CSc2nc3ccccc3o2)cc1	>57	>77	-9%
CC(=O)[C@H](C(=N)C#N)C(=O)Nc1ccccc1	·	·	0%[11.4 µM]
CC(C)(C)n1ncc2c(=O)n(Cc3c(F)cccc3Cl)cnc21	9.9*	>77	-23%
COc1ccc(O[C@H]2C=C[C@@H](c3ccccc3)O[C@H]2COC(=O)NCc2cccc3ccccc23)cc1	·	·	0%[11.4 µM]
O=C(CN1C(=O)c2ccccc2S1(=O)=O)c1ccccc1	i	·	-26%[25.5 µM]
CS(=O)(=O)N1CCC2(CC1)CN(c1ccccc1)C2	·	·	0%[11.4 µM]
O=C(Nc1ccccn1)c1ccc(NC(=O)c2ccco2)cc1	i	?	25µM*
SMILES	PK Bst	GBA activity	FLuc inh
O=C(CN1C(=O)c2cccc3cccc1c23)Nc1ccc(S(=O)(=O)N2CCOCC2)cc1	10*	>77	1%
COc1ccc(-c2cnn(-c3ccccc3)c2N)cc1OC	·	·	-3%
O=C(NCc1ccco1)c1cc(-c2ccc3c(c2)OCO3)on1	>57	>77	-8%
O=C(O)[C@@H]1CCCN1Cc1c[nH]c2ccccc12	·	·	0%[11.4 µM]
COCC(=O)Nc1ccc(-c2cn3cccnc3n2)cc1	·	>77	-17%
N#Cc1cc2c(nc1SCc1nc3ccccc3[nH]1)CCC2	6*	>77	4µM*
CN1C[C@H](C(=O)N[C@]2(C)O[C@@]3(O)[C@H]4CCCN4C(=O)[C@@H](Cc4ccccc4)N3C2=O)C[C@H]2c3cccc4[nH]cc(c34)C[C@@H]21	·	·	2%[11.4 µM]
O=C(Nc1ccc2c(c1)OCO2)c1cnn2cccnc12	i	>77	20µM*
O=C(OCc1nc2ccccc2s1)C1CCN(S(=O)(=O)c2cccs2)CC1	>57	>77	32µM*
CO[C@@H]1/C=C\CC(=O)N2CCC[C@@H]2C(=O)OC[C@@H](C)C(=O)OC[C@H]1C	·	·	0%[11.4 µM]
CC(C)=CC(=O)Nc1ccc(Br)cc1	·	>77	20µM*
Cn1c(-c2ccccc2)cnc1SCc1nc2ccccc2c(=O)[nH]1	i	>77	5µM*
COc1ccccc1N1CCN(c2ncnc3c2oc2ccccc23)CC1	>57	>77	3%
O=c1oc2c3c4c(cc2cc1-c1nc2ccccc2[nH]1)CCCN4CCC3	·	·	2µM*
O=C(Nc1nc(-c2ccc(S(=O)(=O)N3CCCC3)cc2)cs1)c1cccs1	>57	?	-1%
N=C(N)CCNC(=O)[C@@H]1CCC(N)=N1	·	·	2%[11.4 µM]
CC(C)(CN)CN	·	·	3%[11.4 µM]
NC(=O)c1cc(Br)cc2c3c([nH]c12)CCCC3	0.69*	?	-2%
CCOC(=O)c1cccc(NC(=O)c2cccs2)c1	·	?	-27%
O=[N+]([O-])c1cc(Cl)cc2c1nc(NCCO)c1ccccc12	·	·	2%[11.4 µM]
CC(=O)NC12CC3CC(C1)CC(C(=O)OCC(=O)Nc1ncc(Cl)c(C)c1Cl)(C3)C2	>57	>77	2%
Cc1ccc2c(c1)C(=O)[C@@]1(O)CCN(c3ccccc3)C1=N2	·	·	13µM*
COCCN1Cc2cccc(C(=O)Nc3ccc(S(=O)(=O)N4CCCCC4)cc3)c2C1=O	>57	15*	0%
COCC(=O)N1CCC[C@@]2(CCN(c3ccccn3)C2)C1	·	·	0%[11.4 µM]
COc1cc(OC)cc(-c2nc(-c3ccc(Br)cc3)no2)c1	·	·	1%
SMILES	PK Bst	GBA activity	FLuc inh
C[N+]1([C@H](CO)Cc2c[nH]c3ccccc23)Cc2ccccc2C1	·	·	3%[11.4 µM]
Cc1cnc(CNc2cc(-c3ccoc3)ncn2)cn1	·	·	1%[2.29 µM]
O=C(Nc1ccc(N2CCOCC2)c(Cl)c1)c1ncn[nH]1	·	>77	20µM*
CC(C)(C)N1C(=O)[C@H]2[C@H]3[C@H](O)[C@H](O)C/C(=N/NC(=O)OCc4ccccc4)[C@H]3CC[C@@H]2C1=O	·	·	0%[11.4 µM]
Cc1cccc(C)c1-n1nnnc1SCSc1nnnn1-c1c(C)cccc1C	3.5*	>77	-1%
CC1(C)[C@@H]2CC[C@@](C)(C2)[C@H]1OC(=O)c1ccccc1C(=O)O	·	·	3%[11.4 µM]
CC(NC(=O)c1cc(-c2ccc(O)cc2)on1)c1ccccc1 (configuration not stated)	·	·	-1%
COc1ccc(C(=O)N2CCC3(CCN(C)CC3)CC2)cc1	·	·	2%[11.4 µM]
O=C(CCSc1nnnn1-c1ccccc1)N1CCOCC1	>57	>77	2%
COc1ccc(-c2cn3c(C)c(C(=O)NCCN4CCOCC4)sc3n2)cc1	·	i	-10%
CCN(CC)CC[n+]1ccc2c(C)c3[nH]c4ccc(O)cc4c3c(C)c2c1	·	·	0%[11.4 µM]
O=c1c(-c2ccccc2)nc2cnc(N3CCOCC3)nc2n1C1CC1	·	·	-2%[11.4 µM]
CC(C)CNC(=O)NC1C(NC(=O)NCC(C)C)N(C)C(=O)N1C (configuration not stated)	10*	>77	5µM*
O=C(Nn1cnnc1)c1cc(-c2ccccn2)nc2ccccc12	·	>77	-26%
C(=N\c1nc2ccccc2[nH]1)/c1cccs1	·	·	7.9µM*
CN(C)c1ncc2nc(-c3ccccc3)c(=O)n(Cc3ccc(F)cc3)c2n1	·	·	-1%[11.4 µM]
CCCNC(=O)OC[C@@H]1O[C@H](CCO/N=C\C[C@H]2C=C[C@H](OC(C)=O)[C@@H](COC(C)=O)O2)C=C[C@@H]1Oc1ccc(OC)cc1	·	·	1%[11.4 µM]
O=C(Nc1cccnc1)c1cc2c(ccc3ccccc32)o1	·	·	4µM*
Cc1cc(C(=O)CSc2nnc(Cc3ccccc3)o2)c(C)n1Cc1ccc2c(c1)OCO2	>57	4*	0%
CCCCC[C@H](O)/C=C\[C@@H]1[C@H](O)CC(=O)[C@@H]1CCCCCCC(=O)O	·	·	3%[25.5 µM]
